39 molecules from PubChem BioAssay (NCI) can be followed below.

This is part of a sample that, as a whole, favours compounds with a hit. Of some 83,000 tested, about 20% had one in any assay.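 Step 1: grow cells in 96-well plates. Step 2: add test compound at a single concentration. Step 3: incubate 48 h. Step 4: record percent growth.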 Active and inactive are the calls of the source. The calls were made as follows: active = growth percent below 10; inactive = the rest.

The subject of this experiment is SNB-75 CNS. Description: NCI-60 one-dose screen, 48 h (100 = growth as untreated, 0 = no growth, -100 = all killed). Particulars: 10 µM unless noted.
Regarding `C#C[C@]1(O)CC[C@H]2[C@@H]3CC=C4c5sc(N(C)c6ccccc6)nc5CC[C@]4(C)[C@H]3CC[C@@]21C`, the growth was 99.8% (inactive).

With `CC(=O)c1c([Si](C)(C)C)c2cc(C#N)ccn2c1C(=O)c1ccc(Br)cc1`, the growth is 95.1% (inactive). Next, `O=C(CSc1nc2ccccc2c(=O)n1-c1ccc(Cl)c(Cl)c1)Nc1ccc(S(=O)(=O)Nc2ccc(Cl)nn2)cc1`: 68.8% (inactive). For the molecule `C#CCN(C)CCCOc1ccc(NCc2ccc(/C=C/C(=O)NO)cc2)cc1Cl`, the growth is 9.93% (active).

With `O=C(NNc1nc2cc(F)cc(F)c2n2cccc12)c1cccnn1`, the growth was 24.5% (inactive). Under `COc1ccc(/C(=N\NC(N)=S)c2ccc(Cl)cc2)cc1OC` stands -8.75% (active); under `COc1ccc(-c2c(C(N)=O)c(N)n(Cc3nc4ccccc4[nH]3)c(=O)c2C#N)c(OC)c1`, 88.3% (inactive). Under `Cc1cc(Br)ccc1-n1cc(C#N)c(N)c1C(=O)c1ccc(Br)cc1` stands 95.6% (inactive); under `CN1CCN(Cc2ccc(NC(=O)c3cncc(C#Cc4cnc(N)nc4)c3)cc2C(F)(F)F)CC1`, 41.5% (inactive); under `CCOC(=O)c1c(NC(=O)c2ccc(C(F)(F)F)cc2)sc2c3c(ccc12)OCN(C)C3`, 69.7% (inactive). Under `O=C1CSC(c2cn(-c3ccccc3)nc2-c2ccc(Cl)cc2)N1c1ccccc1` (centres undefined) stands 99.9% (inactive); under `COc1ccc(-c2c3c(cn2Cc2cccc(OC)c2)-c2oncc2CCC3)cc1`, 103% (inactive).

In the case of `C#C[C@]1(O)CC[C@H]2[C@@H]3CC=C4c5sc(Nc6ccc(C)cn6)nc5CC[C@]4(C)[C@H]3CC[C@@]21C`, the growth is -12.2% (active). Next, `CCCCCCOC(=O)c1cc(-c2ccc(F)cc2)nc2ccccc12`: 69.9% (inactive); `CN1CCN(c2ccc(Nc3nc(NCCNS(=O)(=O)c4ccccc4)c4sccc4n3)cc2)CC1`: 81.5% (inactive); `CN1CCN(Cc2ccc(NC(=O)c3cncc(C#Cc4cnc5ccc(O[C@@H]6CCOC6)nn45)c3)cc2C(F)(F)F)CC1`: -98.4% (active). Under `CC(C)(C)Nc1nc2c(OCCc3ccccc3)cccn2c1-c1ccc([N+](=O)[O-])cc1` stands 88.1% (inactive). Under `N#Cc1c(-c2cccs2)cc(-c2cnccn2)nc1SCC(=O)N/N=C/c1ccc(Cl)cc1` stands 95.8% (inactive). For the molecule `CN(C)CCCOc1ccc(C(=C(c2ccccc2)C2CCCC2)c2ccc(OCCCN(C)C)cc2)cc1`, the growth was -66.1% (active). Next, `N#Cc1nc(-c2ccc(Cl)cc2)oc1N1CCC(S(=O)(=O)N2CCOCC2)CC1`: 94.2% (inactive); `CC(=O)C1=C(C)NC(NNc2ccccc2)=NC1c1ccc([N+](=O)[O-])cc1` (centres undefined): 102% (inactive). Under `COC(=O)c1ccc(NC2=C(Cl)C(=O)C(C)=C(C)C2=O)cc1` stands 64.5% (inactive). Next, `C=C(C=O)[C@@H]1CC[C@]2(C(=O)O)CC[C@]3(C)C(CC[C@@H]4[C@@](C)(CCC#N)[C@H](C(=C)C=O)CC[C@]43C)[C@@H]12` (some centres undefined): 59% (inactive); `CCOC(=O)C1=C(C)NC(C)=C(C(=O)OC(C)C)C1c1cccc(C#N)c1` (centres undefined): 84.5% (inactive); `CC1(C)CC[C@]23CC[C@]4(C)[C@H](CC[C@@H]5[C@@]6(C)CC[C@H](NCO)C(C)(C)[C@@H]6CC[C@]54C)[C@H]2[C@H]1OC3`: 86.5% (inactive). `COc1ccc(C(=NNS(=O)(=O)c2ccc(C)cc2)c2ccccc2)cc1OC`: the growth was 90.4% (inactive). Next, `COc1cccc2c1C=CC1(O2)Oc2cccc(OC)c2C=C1C` (centres undefined): -8.19% (active). As for `Cc1csc(/N=C(N)/N=C(\N)c2cccnc2)n1`, the growth is 41.7% (inactive). Under `Cc1ccc(/C=N/Nc2nc(Nc3ccccc3)nc(Nc3ccc(S(N)(=O)=O)cc3)n2)cc1` stands 67.7% (inactive); under `CCCC[n+]1ccc(SCC(=O)n2ccc3ccccc32)c2ccccc21`, 92.7% (inactive).

Take `O=[N+]([O-])c1ccc(NC(=S)NNC(=S)Nc2ccc(Br)cc2)cc1`: the growth was 121% (inactive). On to `CCOP(=O)(OCC)OC[C@]12CCC(C)(C)CC1C1=CC[C@@H]3[C@@]4(C)CCCNC(C)(C)[C@@H]4CC[C@@]3(C)[C@]1(C)CC2` (some centres undefined), for which the growth is 93.6% (inactive).

As for `CNC(=O)Nc1ccc(Nc2cc(-c3ccc(-n4cccn4)cc3)[nH]n2)c(C)c1`, the growth was 123% (inactive). Next, `O=C(CCCCCCNC(=O)c1csc(Br)n1)NO`: 19.4% (inactive); `NS(=O)(=O)c1ccc(Nc2nc(N/N=C/c3ccc4c(c3)OCO4)nc(Nc3ccccc3)n2)cc1`: 53.6% (inactive); `CCc1cc2c(cc1Cl)nc1c(=O)[nH]c(=O)nc-1n2CCOCC(C)C`: 92.5% (inactive).

For the molecule `COc1cc(C(=O)c2cc(C(C)=O)c3cccc(C)n23)cc(OC)c1OC`, the growth was 5.39% (active).

As for `Nc1ncc(-c2ccc3ncnc(NCc4ccccc4)c3c2)cn1`, the growth was 41.2% (inactive). Next, `COc1ccc2c(c1)c(-c1nn3cc(-c4ccncc4)nc3s1)cn2C`: 29.6% (inactive).
